ClpP mod – qHTS Assay for Activators of ClpP | purified B. subtilis ClpP, FRET peptide cleavage, 20 min | Potency, µM (titrated, usually from 57.5 µM) | actives 1.9% (n = 340,000); active = well fitted falling curve with a large enough effect; inconclusive = small, poorly fitted or top-dose-only effect; inactive = no such curve, though single readings can be large or run the other way; note: the source files actives as falling curves though it sought activators and does not explain the sign; nearly all actives have a fitted effect of over 65% in size
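FRET quenching reversal measured ClpP activation: 10 microg/mL B. subtilis ClpP at pH 8 with the FRET-FV decapeptide, read at 430 nm after 320 nm excitation. The 20-min minus 0-min signal was scaled between DMSO/no-enzyme wells and ADEP (5.8 microM final).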
DRD3 antagonist – D3 dopamine receptor (human) antagonism; P35462; D3R cells, DiscoveRx beta-arrestin luminescence, antagonist mode; hits give low values; max response, negative = inhibition, %; actives 2.5% (n = 360,000); AID 652054; in the data active = max response below about -50%; inconclusive = no clear call, values can overlap the other calls
Target sequence (P35462 whole entry, looked up): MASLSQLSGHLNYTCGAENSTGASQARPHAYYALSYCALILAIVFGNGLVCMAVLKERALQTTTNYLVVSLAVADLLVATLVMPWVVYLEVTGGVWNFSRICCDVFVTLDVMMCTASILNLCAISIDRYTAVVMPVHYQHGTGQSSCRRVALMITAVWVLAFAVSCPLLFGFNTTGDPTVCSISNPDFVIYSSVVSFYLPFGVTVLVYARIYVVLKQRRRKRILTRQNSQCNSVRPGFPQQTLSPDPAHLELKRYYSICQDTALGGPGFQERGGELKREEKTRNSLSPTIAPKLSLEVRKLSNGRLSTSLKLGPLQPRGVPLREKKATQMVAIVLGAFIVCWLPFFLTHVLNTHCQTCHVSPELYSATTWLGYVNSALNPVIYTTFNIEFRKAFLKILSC
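Cells plated overnight at 1500 cells/well, then exposed to library compounds with dopamine controls for 90 minutes at 37 degrees C. DiscoveRx reagent added for 30–60 minutes at room temperature; luminescence read, quantitative HTS format.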
TDP1 cell noCPT – qHTS for Inhibitors of human tyrosyl-DNA phosphodiesterase 1 (TDP1): qHTS in cells in absence of CPT | AID 686978, 2013 | DT40 Tdp1-/- hTDP1 cells, no CPT, ATP luminescence, 48 h | actives 15% (n = 420,000) | Potency, µM (series often up to 46.2 µM), hits mostly inhibitors; note: nearly all actives have a fitted effect of over 55% in size
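Chicken DT40 Tdp1-/- cells complemented with human TDP1, screened without camptothecin (DMSO vehicle only), 400 cells/well. Compounds pin-transferred, cells incubated at 37 °C for at least 48 hr. Growth read as ATP-dependent luminescence (CellTiter-Glo, 30 min at RT).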
IL1B secr inh – inhibitors of inflammasome signaling (IL-1 beta secretion). THP-1 LPS/ATP IL-1B secretion, AlphaLISA, 16 h; hits give low values. activity change, % at 57.5 µM. actives 4.7% (n = 360,000). AID 743279; in the data active = activity change below about -50%; inconclusive = mostly about -30% to -49%
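THP-1 cells pretreated 1 hr with compounds (up to 57.5 uM final), then stimulated with LPS (250 ng/mL final) plus ATP (1.25 mM final); secreted IL-1B measured by AlphaLISA after 16 hr, decreased signal indicating inhibition.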
DT40 TDP1 CPT – DT40-hTDP1 cell growth loss with CPT. chicken DT40 Tdp1-/-;hTDP1 cells + 20 nM CPT, ATP luminescence, 48 h. Potency, µM (titrated, usually from 46.2 µM), usual class: inhibitors. actives 12% (n = 420,000). AID 686979; note: nearly all actives have a fitted effect of over 55% in size
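Chicken DT40 Tdp1-/- cells stably complemented with human TDP1 were seeded at 400 cells/well in medium containing 20 nM camptothecin, exposed to pin-transferred compounds, and grown at 37 °C for at least 48 hr. Viability was read as ATP luminescence.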
DRD3 agonist – activates the human D3 dopamine receptor. D3R DiscoveRx beta-arrestin cells, luminescence, 90 min. actives 0.58% (n = 410,000). P35462. max activation, %; in the data active = max activation above about 30%
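Agonist mode: compounds and dopamine controls were applied to plated cells for 90 min at 37 degrees C after an overnight attachment at 1500 cells/well. Luminescent read-out followed 30 - 60 minutes at room temperature with DiscoveRx detection reagent.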
Large screens that a line does not name were inactive. Hits are enriched below; roughly 21% of the tested compounds scored in any of these assays. Unless noted, calls come from the whole dose curve; as a rule, active = well fitted inhibition curve with a large enough effect; inconclusive = small, poorly fitted or top-dose-only effect; inactive = flat fitted curve, though single readings scatter.

COc1ccc(-c2noc(CSc3nnc(C)n3-c3ccc(C)c(C)c3)n2)c(OC)c1	TDP1 cell noCPT 18µM, DT40 TDP1 CPT inconclusive (no result: DRD3 antagonist, IL1B secr inh)
CC1Cn2c(C(=O)NCCc3ccc(Cl)cc3)cc3cccc(c32)S1 (centres undefined)	ClpP mod 32µM, TDP1 cell noCPT inconclusive, DT40 TDP1 CPT 16µM (no result: DRD3 antagonist, IL1B secr inh)
CCSc1ncc(Cl)c(C(=O)N(Cc2ccccc2)Cc2ccco2)n1	TDP1 cell noCPT 16µM, DT40 TDP1 CPT inconclusive (no result: DRD3 antagonist, IL1B secr inh)
Cc1cc(C)n(CCC(=O)N/N=C/c2ccccc2O)n1	ClpP mod inconclusive, TDP1 cell noCPT 11.6µM, DT40 TDP1 CPT 11.6µM
Cc1ccc(-c2n[nH]c(=O)c3ccccc23)cc1S(=O)(=O)NCC1CCCO1 (centres undefined)	TDP1 cell noCPT inconclusive, DT40 TDP1 CPT inconclusive (no result: ClpP mod)
Cc1cc(C)c2c(N)c(C(=O)Nc3nccs3)sc2n1	ClpP mod 35µM, TDP1 cell noCPT inconclusive
C#CCNC(=O)C1=C[C@H](c2ccc(C(F)(F)F)cc2)[C@@H](CCCO)[C@H](OCC)O1	TDP1 cell noCPT inconclusive, DRD3 agonist 34
CC1(C)OC2C(CO)OC(n3cnc4c(=O)[nH]c(N)nc43)C2O1 (centres undefined)	none (no result: ClpP mod, DRD3 antagonist, IL1B secr inh, DRD3 agonist)
COc1ccc(-c2nc(CN3CCN(C(=O)c4ccco4)CC3)c(C)o2)c(OC)c1C	TDP1 cell noCPT 18µM, DT40 TDP1 CPT inconclusive
Cc1cc(C)n2c(Nc3c(C)cccc3C)c(CC(C)C)nc2n1	TDP1 cell noCPT 23µM, DT40 TDP1 CPT inconclusive
O=C(CS(=O)(=O)c1cccc2nsnc12)N1CCN(c2ccc(F)cc2)CC1	TDP1 cell noCPT inconclusive (no result: DRD3 antagonist, IL1B secr inh)
Cc1ccc(-n2c(N)c(C#N)c(-c3ccc(Cl)cc3)c(C#N)c2=O)cc1	DT40 TDP1 CPT inconclusive
Cn1cnnc1SCC(=O)N1N=C(c2ccc(Cl)cc2)CC1c1ccco1 (centres undefined)	DT40 TDP1 CPT inconclusive
N#CCN1CCN(CCC(=O)Nc2ccc(OCc3ccccc3)cc2)CC1	DRD3 antagonist inconclusive, TDP1 cell noCPT 23µM
CCCCNC(=O)C1(C)CCCCN1C(=O)c1csnn1 (centres undefined)	none
O=C1Oc2ccccc2C(=O)/C1=C\N1CCN(c2ccccc2)CC1	DRD3 antagonist inconclusive
CCCCC1=CC2=C(c3ccco3)C(=O)C(C)(OC(=O)c3ccc(OC)cc3)C(=O)C2=CN1CCOC (centres undefined)	none
Nc1ncnc2c1ncn2[C@@H]1O[C@H](CNC(=O)[C@@H]2CCCN2S(=O)(=O)c2ccc(F)cc2)[C@@H](O)[C@H]1O	DRD3 agonist 36.6
O=C(NC1CCCCC1)c1ccc2c(c1)N(Cc1ccccc1)C(=O)c1ccccc1S2	none (no result: DRD3 antagonist, IL1B secr inh)
Cc1ccc(S(=O)(=O)Nc2ccccc2N2CCCCC2)cc1	TDP1 cell noCPT 16.4µM, DT40 TDP1 CPT inconclusive
CCCc1nc2ccc(Cl)cn2c1Cc1ccccc1OC	TDP1 cell noCPT 12µM, DT40 TDP1 CPT 7.3µM
Cc1nnc(N/N=C/c2ccc(O)c([N+](=O)[O-])c2)[nH]c1=O	none
COc1ccc(C(=O)N[C@H](C(=O)NCc2ccco2)C(C)C)cc1	TDP1 cell noCPT inconclusive
O=C(CCc1ccccc1)Nc1ccnn1C1CCN(C/C=C/c2ccccc2)CC1	DRD3 antagonist inconclusive, TDP1 cell noCPT inconclusive, DT40 TDP1 CPT inconclusive
O=C(Nc1cccc(C(F)(F)F)c1)c1ccc2nc(-c3ccco3)c(-c3ccco3)nc2c1	TDP1 cell noCPT inconclusive, DT40 TDP1 CPT 21µM
CCOC(=O)c1c(NC(=O)CN2C(=O)NC3(CCC(C)CC3)C2=O)sc(C(=O)N(C)C)c1C (centres undefined)	ClpP mod inconclusive
Cc1ccc(S(=O)(=O)CC(=O)Nc2nc3c(C)cc(C)cc3s2)cc1	TDP1 cell noCPT inconclusive, DT40 TDP1 CPT inconclusive (no result: DRD3 antagonist, IL1B secr inh)
O=C(Nc1cccc([N+](=O)[O-])c1)C1COc2ccccc2O1 (centres undefined)	TDP1 cell noCPT inconclusive
